Experiments:
Details in all cases: concentration: 1 μM, replicates: in singlicate; n = 1
PIP5K1A = system: PIP5K1A
PIP5K1C = system: PIP5K1C
PIP5K2B = system: PIP5K2B
PIP5K2C = system: T1, PIP5K2C
T1 construct: gene PIP4K2C

PKAC-alpha = system: T2, PKAC-alpha
T2 construct: gene PRKACA

PKAC-beta = system: T3, PKAC-beta
T3 construct: gene PRKACB

PKMYT1 = system: PKMYT1
PKN1 = system: PKN1
PKN2 = system: PKN2
PLK1 = system: PLK1
PLK2 = system: PLK2
PLK3 = system: PLK3
PLK4 = system: PLK4
PRKCD = system: PRKCD
PRKCE = system: PRKCE
PRKCH = system: PRKCH
PRKCI = system: PRKCI
PRKCQ = system: PRKCQ
PRKD1 = system: PRKD1
PRKD2 = system: PRKD2
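Note: KINOMEscan kinase panel screen.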

Row | Compound | %Inh (PIP5K1A) [%] | %Inh (PIP5K1C) [%] | %Inh (PIP5K2B) [%] | %Inh (PIP5K2C) [%] | %Inh (PKAC-alpha) [%] | %Inh (PKAC-beta) [%] | %Inh (PKMYT1) [%] | %Inh (PKN1) [%] | %Inh (PKN2) [%] | %Inh (PLK1) [%] | %Inh (PLK2) [%] | %Inh (PLK3) [%] | %Inh (PLK4) [%] | %Inh (PRKCD) [%] | %Inh (PRKCE) [%] | %Inh (PRKCH) [%] | %Inh (PRKCI) [%] | %Inh (PRKCQ) [%] | %Inh (PRKD1) [%] | %Inh (PRKD2) [%]
1 | Oc1cc(Nc2ccnc3cc(I)ccc23)ccc1F [GW552771] | 8 | 13 | 0 | 30 | 0 | 0 | 0 | 19 | 0 | 0 | 0 | 0 | 0 | 0 | 3 | 13 | 30 | 0 | 45 | 30
2 | O=C(Nc1cccc(-c2nn3ccccc3c2-c2ccnc(Nc3cccc(C(F)(F)F)c3)n2)c1)c1c(F)cccc1F [GSK292658] | 0 | 0 | 5 | 10 | 0 | 13 | 0 | 11 | 0 | 0 | 0 | 0 | 3 | 0 | 0 | 17 | 9 | 20 | 0 | 0
3 | Cl.c1ccc(-c2ccc3c(Nc4ccc5[nH]ccc5c4)ccnc3c2)nc1 [GW440138] | 50 | 66 | 8 | 65 | 0 | 0 | 0 | 0 | 0 | 0 | 0 | 0 | 9 | 0 | 11 | 12 | 0 | 0 | 1 | 2
4 | COc1cccc(NC(=O)NC2CCN(c3ccnc(Nc4cc(OC)c(OC)c(OC)c4)n3)C2)c1 (stereo not shown) [GSK1379763] | 0 | 57 | 0 | 91.1 | 0 | 0 | 64 | 0 | 0 | 15 | 0 | 12 | 48 | 0 | 14 | 0 | 0 | 0 | 0 | 0
5 | COc1cc(Nc2nccc(N3CCC(NC(=O)Nc4cccc(C(C)=O)c4)C3)n2)cc(OC)c1OC (stereo not shown) [GSK1379753] | 0 | 46 | 5 | 86 | 0 | 0 | 0 | 0 | 0 | 0 | 0 | 0 | 54 | 5 | 0 | 0 | 25 | 0 | 0 | 0
6 | Cc1ccc(C(=O)N2CC[C@@H](O)C2)cc1-n1c(C)cc(OCc2ccc(F)cc2F)c(Br)c1=O | 0 | 50 | 0 | 38 | 3 | 0 | 0 | 16 | 0 | 0 | 0 | 0 | 0 | 0 | 0 | 0 | 2 | 0 | 0 | 0
7 | O=c1[nH]cc(-c2ccc(N3CCOCC3)cc2)c2sc(-c3cn[nH]c3)cc12 [GSK2276055] | 0 | 24 | 1 | 0 | 0 | 0 | 0 | 15 | 0 | 7 | 18 | 0 | 17 | 0 | 0 | 0 | 17 | 21 | 0 | 30
8 | O=C(Nc1n[nH]c2nc(-c3ccc(O)cc3)ccc12)C1CC1 [SB-710363] | 21 | 83 | 56 | 0 | 0 | 18 | 0 | 19 | 23 | 0 | 10 | 0 | 30 | 37 | 45 | 19 | 0 | 16 | 0 | 0
9 | COc1cc(Nc2ncc3c(C)nc(-c4cc5ccccc5[nH]4)n3n2)cc(OC)c1OC [GW869516] | 0 | 89 | 29 | 90.3 | 0 | 51 | 25 | 0 | 0 | 19 | 23 | 24 | 0 | 43 | 0 | 0 | 45 | 0 | 0 | 0
10 | c1ccc(-c2cnc3nccnn23)cc1 [AH20685] | 0 | 24 | 13 | 0 | 0 | 0 | 0 | 7 | 0 | 0 | 0 | 0 | 0 | 0 | 0 | 4 | 3 | 0 | 0 | 0
11 | c1ccc(-c2n[nH]cc2Nc2ccnc3ccccc23)nc1 [GW694077] | 10 | 73 | 54 | 72 | 0 | 0 | 0 | 7 | 0 | 0 | 0 | 0 | 48 | 0 | 22 | 0 | 48 | 0 | 91.8 | 96.2
12 | O=C(Nc1cccc(-c2nn3ccccc3c2-c2ccnc(Nc3cccc(F)c3)n2)c1)c1c(F)ccc(F)c1Cl [GSK357952] | 0 | 7 | 8 | 0 | 13 | 18 | 5 | 17 | 0 | 0 | 0 | 2 | 0 | 8 | 0 | 31 | 0 | 38 | 21 | 0
13 | COc1cc(Nc2nccc(N3CCC(NC(=O)c4cc5ccccc5s4)C3)n2)cc(OC)c1OC (stereo not shown) [GSK1379760] | 26 | 52 | 15 | 92.6 | 18 | 0 | 0 | 0 | 1 | 17 | 0 | 14 | 0 | 7 | 14 | 5 | 7 | 3 | 0 | 23
14 | c1ccc(Oc2ccc(Nc3ccnc4cc(-c5ccc(CNCCN6CCOCC6)o5)ccc34)cc2)nc1 [GW567145] | 62 | 71 | 21 | 57 | 0 | 0 | 0 | 0 | 0 | 0 | 0 | 0 | 43 | 0 | 12 | 4 | 39 | 4 | 0 | 13
15 | Cl.NC(=O)c1cccc(Nc2nccc(Nc3ccc(Oc4c(Cl)cccc4Cl)c(Cl)c3)n2)c1 [GW659009] | 0 | 19 | 97.4 | 64 | 0 | 0 | 0 | 59 | 0 | 0 | 0 | 30 | 0 | 0 | 0 | 0 | 0 | 0 | 0 | 0
16 | O=C(NC1CCN(c2ccnc(Nc3ccc(F)cc3)n2)C1)c1cc2ccccc2s1 (stereo not shown) [GSK1379716] | 7 | 60 | 0 | 42 | 0 | 0 | 6 | 0 | 0 | 7 | 0 | 0 | 1 | 0 | 2 | 30 | 15 | 16 | 21 | 28
17 | COc1cc(Nc2nccc(-c3c(-c4cccc(NC(=O)c5c(F)cccc5F)c4)nn4ncccc34)n2)cc(OC)c1OC [GSK327238] | 0 | 19 | 20 | 93.9 | 44 | 47 | 8 | 62 | 13 | 12 | 68 | 92.7 | 44 | 79 | 14 | 67 | 9 | 90.2 | 6 | 14
18 | Fc1ccc(-c2ncn(C3CCNCC3)c2-c2ccnc(Oc3ccc(-c4ccccc4)cc3)n2)cc1 [SB-245391] | 14 | 24 | 0 | 20 | 35 | 31 | 9 | 0 | 18 | 35 | 28 | 17 | 27 | 32 | 40 | 0 | 54 | 0 | 0 | 0
19 | COc1cc2c(cc1OCCN1CCNCC1)ncc1c3ccc(C#N)cc3[nH]c21 | 58 | 1 | 46 | 16 | 0 | 0 | 0 | 61 | 41 | 28 | 22 | 20 | 32 | 0 | 19 | 0 | 24 | 0 | 0 | 0
20 | O=C(O)C(F)(F)F.O=C(O)C(F)(F)F.O=c1[nH]ccc2nc(N[C@@H]3CCCNC3)nc(Nc3ccc(S(=O)(=O)N4CCOCC4)cc3)c12 [GSK2177277] | 72 | 76 | 94.4 | 89 | 82 | 86 | 0 | 85 | 96.1 | 38 | 10 | 0 | 98.7 | 99.8 | 99.9 | 99 | 95.3 | 99.2 | 94.8 | 99.1

Reference: PMC5540273 (PLoS ONE, 2017)
